# Calls of active or inactive are those of the source. How the source made its calls: active means hit-call score of the fitted dose curve at least 0.9, where 1 is the maximum; inactive means score below 0.9.
# Read-out: Monokine induced gamma interferon (MIG), CXCL9 (gene 4283)
# Assay: BSK_3C_MIG: BioMAP Diversity Plus: 3C Assay for Monokine induced gamma interferon (MIG) Biomarker Activity (AID 2283021);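 on AC50: MIG protein level measured by immunoassay in the treated endothelial cultures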
# Conditions: primary human endothelial cells (HUVEC); actives raise or lower the signal
# Procedure: BSK_3C is a cell-based, multiplexed-readout assay that uses umbilical vein endothelium, a human vascular primary cell, with measurements taken at 24 hours after chemical dosing in a 96-well plate.BSK_3C_MIG is an assay component measured in the BSK_3C assay. It measures MIG antibody related to regulation of gene expression using ELISA technology.Data from the assay component BSK_3C_MIG was analyzed into 1 assay endpoint. This assay endpoint, BSK_3C_MIG, was analyzed with bidirectional fitting relative to DMSO as the negative control and baseline of activity. Using a type of binding reporter, gain or loss-of-signal activity can be used to understand changes in the signaling as they relate to the gene CXCL9. Furthermore, this assay endpoint can be referred to as a primary readout, because this assay has produced multiple assay endpoints where this one serves a signaling function. To generalize the intended target to other relatable targets, this assay endpoint is annotated to the cytokine intended target family, where the subfamily is chemotactic factor.
# The levels of cell surface (or secreted, indicated by the prefix "s") biomarker endpoints were measured by ELISA. Overt cytotoxicity to cells in confluent adherent cultures (all systems other than the BT system) was assessed by measuring total protein levels using sulforhodamine B (SRB) staining in parallel cultures at the time of biomarker measurements, indicated as SRB endpoints. For proliferation assays for adherent cell types, individual cell types are cultured at sub-confluence and relative cell numbers quantified by SRB staining at time points optimized for each system (48 h: 3C and CASM3C systems; 72 h: BT and HDF3CGF systems; 96 h: SAg system). SRB was performed by staining cells with 0.1% SRB after fixation with 10% TCA and reading wells at 560 nm.Viability and proliferation of PBMC (T cells) was quantified by Alamar Blue reduction for the SAg and BT systems. For PBMC viability (referred to as PBMC Cytotoxicity within the assay endpoint names), cells were plated (75,000/well in a 96-well plate) and then chemical samples added for 1 h before addition of activators, SEB and TSST-1 (20 ng/mL final concentration each). Cells were incubated for 90 h. Then, Alamar Blue (20 uL/well) (Invitrogen, Cat DAL1100) was added for 6 h, and the plates were read with a fluorescence microplate reader at 546/580 nm (excitation/emission). For PBMC proliferation, cells were plated and activated as above but incubated for only 16 h prior to addition of Alamar Blue. Plates were read after 6 h.
SMILES,outcome,AC50
CCCC(CCC)C(=O)O,inactive,
OCC(CO)(CO)CO,inactive,
CCCCCCCCCCCCCCCCOS(=O)(=O)O,inactive,
Cc1ncc([C@@H](CCCCCCc2ccc3c(n2)NCCC3)CC(=O)O)cn1,inactive,
c1ccc2ncccc2c1,inactive,
CC(C)c1nnc2ccc(-c3ocnc3-c3cc(F)ccc3F)cn12,inactive,
CCCCCCCC1CCC(=O)O1 (stereo not given),inactive,
O=c1[nH]cnc2c1ncn2[C@H]1CC[C@@H](CO)O1,inactive,
O=C1CN(N=Cc2ccc([N+](=O)[O-])o2)C(=O)N1,inactive,
CCCCOC(=O)c1ccccc1,inactive,
Cn1c(=O)c2[nH]cnc2n(C)c1=O,inactive,
COc1cc2c(c(OC)c1OC)-c1ccc(OC)c(=O)cc1[C@@H](NC(C)=O)CC2,inactive,
CC1(C)C(=O)N(Cl)C(=O)N1Cl,inactive,
CC(C)C(=O)Nc1ccc([N+](=O)[O-])c(C(F)(F)F)c1,inactive,
FC(F)(F)C(F)(F)C(F)(F)C(F)(F)C(F)(F)C(F)(F)I,inactive,
CCCCN1C(=O)[C@@H]([C@H](O)C2CCCCC2)NC(=O)C12CCN(Cc1ccc(Oc3ccc(C(=O)O)cc3)cc1)CC2,inactive,
O=S(=O)(O)c1ccc(N=Nc2c(O)ccc3cc(S(=O)(=O)O)ccc23)cc1,inactive,
C=CCc1cc(S(=O)(=O)c2ccc(O)c(CC=C)c2)ccc1O,,34.8 µM (active)
O=C(Cl)C(F)(F)C(F)(F)C(F)(F)C(=O)Cl,inactive,
OCc1c[nH]c2ccccc12,inactive,

SMILES,outcome,AC50
CC(=O)c1ccccc1,inactive,
O=C(O)[C@H](O)[C@@H](O)C(=O)O,inactive,
OCc1ccccc1,inactive,
Nc1ccn([C@@H]2O[C@H](CO)[C@@H](O)[C@@H]2O)c(=O)n1,inactive,
c1ccc2cc3ccccc3cc2c1,inactive,
CCCc1ccccc1,inactive,
S=P(N1CC1)(N1CC1)N1CC1,inactive,
CCCCCCCC/C=C\CCCCCCCC(=O)OC[C@@H](O)[C@H]1OC[C@H](O)[C@H]1O,inactive,
FC(F)C(F)(F)COCC1CO1 (stereo not given),inactive,
NC(=O)N1c2ccccc2C=Cc2ccccc21,inactive,
CCCOc1ccc(S(=O)(=O)N2CCN(CC)CC2)cc1-c1nc2c(CC)n(Cc3ccccn3)nc2c(=O)[nH]1,inactive,
FC(F)(F)COC(OCC(F)(F)F)OCC(F)(F)F,inactive,
COc1cc(C(C)C)c2c(c1)S(=O)(=O)N(COc1cc(=O)n3cccc(OCCN4CCCCC4)c3n1)C2=O,inactive,
NC(=O)N(O)[C@@H]1COc2cc(OCc3ccccc3)ccc21,inactive,
OC[C@H]1O[C@@H]2O[C@H]3[C@H](O)[C@@H](O)[C@@H](O[C@H]4[C@H](O)[C@@H](O)[C@@H](O[C@H]5[C@H](O)[C@@H](O)[C@@H](O[C@H]6[C@H](O)[C@@H](O)[C@@H](O[C@H]7[C@H](O)[C@@H](O)[C@@H](O[C@H]1[C@H](O)[C@H]2O)O[C@@H]7CO)O[C@@H]6CO)O[C@@H]5CO)O[C@@H]4CO)O[C@@H]3CO,inactive,
c1ccc(C(O[C@@H]2CCCN(CCc3ccc4c(c3)OCO4)C2)c2ccccc2)cc1,inactive,
O=S1(=O)CCCO1,inactive,
OC(CCl)CCl,inactive,
O=C(O)c1ccc2c(c1)nc(C(=O)NC1CCN(C3CC3)CC1)n2Cc1cc(-c2ccc(Cl)s2)on1,inactive,
CCOc1ccc2[nH]cc(C(=O)NCc3ccccc3)c(=O)c2n1,inactive,

# — PubChem BioAssay (EPA / NIEHS)
